Assay [1] can be described thus: inhibitors of TNFa-induced NFkB p65 translocation, primary screen, imaging, HUVEC, MLSMR starter and 10KST1 sets (AID 438;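 active means inhibition above 20% together with a positive visual image hit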;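 further: compound added about 3h40 before a 20 min TNFalpha stimulation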;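 on inhibition: signal is the nuclear over cytoplasmic p65 intensity ratio per well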). As to conditions: HUVEC TNFa-induced p65 nuclear translocation; cell count: measured here: nuclei count (cytotoxicity indicator), at 2.08 µM; inhibition: at 2 µM, stronger effect = higher value, 0% TNFa-plus-vehicle, 100% no-TNFa wells.
The nature of assay [2]: reduction of polyQ htt aggregates in cells – imaging, exon1htt(103Q)mCFP cells, high-content imaging, primary screen (AID 483;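 active means visual image review flags a hit and inhibition of aggregation exceeds 20%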;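 further: compound exposure lasted 3 days before fixation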;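 on nuclei count: percent of the per-plate median nuclei count of sample wells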). As to conditions: exon1htt(103Q)mCFP cell line, aggregate imaging, at 2 µM; inhibition of aggregation: stronger effect = higher value; nuclei count: measured here: cell count, toxicity.
Assay [3] can be described thus: endothelial E-selectin expression blockers – imaging, HUVEC, immunofluorescence, MLSMR starter and 10KST1 sets, primary screen (AID 487;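 active means visually confirmed hit in the image check and inhibition above 20%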;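 on inhibition: signal is fraction of cell area covered by stained E-selectin grains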;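 on nuclei count: 100% = median nuclei count of all wells on the same plate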). As to conditions: HUVEC TNFalpha-induced E-selectin immunofluorescence imaging, at 2 µM; inhibition: stronger effect = higher value; nuclei count: measured here: cell number, toxicity.
Assay [4] deals with Voltage-gated potassium channel subunit beta-2 (Rattus norvegicus) (UniProt P62483). As to the kind of experiment: inhibitors of rat Kvbeta2 reductase activity – biochemical, NADPH fluorescence, primary screen (AID 622;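 active means fluorescence slope higher than the sample average by over 3 SD, cut at about -0.22 in these data, passing the limit was not always enough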;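 further: slope of raw intensity against log time taken from 70 to 1610 s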). As to conditions: recombinant KvBeta, 4-cyanobenzaldehyde reduction, at 10 µM, stronger effect = higher value.
Chain of Voltage-gated potassium channel subunit beta-2 (Rattus norvegicus) (P62483 whole entry, looked up): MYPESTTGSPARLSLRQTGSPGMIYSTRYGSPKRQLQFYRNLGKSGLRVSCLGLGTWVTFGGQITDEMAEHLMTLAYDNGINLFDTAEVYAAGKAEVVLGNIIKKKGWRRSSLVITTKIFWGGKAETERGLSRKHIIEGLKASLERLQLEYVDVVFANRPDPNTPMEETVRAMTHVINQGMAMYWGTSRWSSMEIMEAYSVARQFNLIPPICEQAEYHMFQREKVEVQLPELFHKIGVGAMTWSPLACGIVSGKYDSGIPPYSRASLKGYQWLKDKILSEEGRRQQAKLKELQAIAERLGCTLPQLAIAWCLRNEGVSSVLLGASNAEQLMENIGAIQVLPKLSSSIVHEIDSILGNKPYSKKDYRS
Assay [5] has the same target. Description: enhancers of rat Kvbeta2 NADPH turnover – biochemical, NADPH fluorescence, primary screen (AID 623;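 active means NADPH fluorescence slope more negative than the mean of all samples by about 3 SD, 99.7% confidence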;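 further: fluorescence intensity change per second fitted from 20 to 320 s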). As to conditions: Recombinant KvBeta, NADPH fluorescence decrease slope, 10 min; at 10 µM; stronger effect = lower value.
The target of assay [6] is Alpha-2C adrenergic receptor (Homo sapiens) (UniProt P18825). As to the kind of experiment: compounds altering alpha2C-coupled GIRK flux – cell-based, HEK293 alpha2C/GIRK1/2, thallium flux, primary screen (AID 624;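 active means fluorescence slope after compound addition differing from the mean of all screened samples at 99.7% confidence, in either direction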;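 further: slope of fluorescence ratio to pre-addition baseline per second over 15 to 24 s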). As to conditions: thallium flux BTC fluorescence, at 10 µM, actives lie on both sides.
Chain of Alpha-2C adrenergic receptor (Homo sapiens) (P18825 whole entry, looked up): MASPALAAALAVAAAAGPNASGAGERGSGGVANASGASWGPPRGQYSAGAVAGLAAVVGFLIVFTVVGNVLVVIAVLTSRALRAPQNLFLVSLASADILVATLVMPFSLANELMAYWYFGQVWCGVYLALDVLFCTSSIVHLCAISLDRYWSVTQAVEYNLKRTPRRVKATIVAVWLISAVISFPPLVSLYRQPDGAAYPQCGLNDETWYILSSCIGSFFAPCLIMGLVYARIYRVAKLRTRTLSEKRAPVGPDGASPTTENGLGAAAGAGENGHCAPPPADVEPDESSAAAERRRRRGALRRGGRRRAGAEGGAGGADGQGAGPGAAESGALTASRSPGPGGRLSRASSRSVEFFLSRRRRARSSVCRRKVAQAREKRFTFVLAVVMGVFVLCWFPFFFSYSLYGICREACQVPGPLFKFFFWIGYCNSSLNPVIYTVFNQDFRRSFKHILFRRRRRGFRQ
Assay [7] is described as follows: blockers of RIG-like receptor reporter activation – cell-based, Sendai virus stimulus, luciferase, 10K MLSCN set, TLR/RLR signaling modifier project, primary screen (AID 602276;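 active means inhibition at or above 50% at 10 µM; inactive means inhibition below 50%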;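 further: firefly luciferase from ISG56 promoter only with Renilla not read in this screen; 0% = Sendai virus plus DMSO and 100% = medium plus DMSO without virus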). As to conditions: HEK293 RL24 IRF3 luciferase reporter, at 10 µM, stronger effect = higher value. For orientation: In a reporter assay the amount or activity of a reporter protein is the signal.
The nature of assay [8]: TLR3 IRF3 reporter activation blockers – cell-based, poly I:C stimulus, luciferase, 10K MLSCN set, primary screen (AID 602277). As to conditions: HEK293-TLR3 RL24 IRF3 luciferase reporter, at 10 µM, stronger effect = higher value.

Calls of active or inactive are those of the source.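 How the source made its calls, unless noted: active means inhibition of the reporter signal at or above 50%; inactive means inhibition below 50%.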

For orientation: inhibition means the change of the read-out against control, counted positive when it falls. As for `CCn1c(C)nc2cc(C(=O)OCCC(F)(F)F)ccc21`, the cell count in assay [1] came out at 531. In addition, the inhibition in assay [1] is -9% (inactive); in assay [3], 6.2% (inactive); in assay [7], -16.4% (inactive); in assay [8] it was -104% (inactive). In addition, the inhibition of aggregation in assay [2] was -1.8% (inactive). Also, the nuclei count was found to be 106% in assay [2] and 92.5% in assay [3]. Also, the fluorescence slope in assay [4] was -0.263 (inactive). Further, the NADPH fluorescence slope in assay [5] was -2.2e-05 (inactive). The slope in assay [6] was 0.00759 (inactive).

In the case of `Cc1ccc2[nH]c(=O)c(CN(Cc3ccc4c(c3)OCO4)Cc3nnnn3Cc3ccco3)cc2c1`, the cell count in assay [1] came out at 638. Besides, the inhibition in assay [1] was 2.2% (inactive); in assay [3], -74.1% (inactive); in assay [7], 9.33% (inactive); in assay [8], 12.2% (inactive). Moreover, the inhibition of aggregation in assay [2] was -15.3% (inactive). Further, the nuclei count in assay [2] came out at 94.1%; in assay [3] it was 122%. Further, the fluorescence slope in assay [4] was -0.622 (inactive). The NADPH fluorescence slope in assay [5] is -7e-06 (inactive). In addition, in assay [6], the slope is 0.00625 (inactive).

In the case of `Cc1ccc(CN2C(=O)CCC2C(=O)NCCCN2CCC(C)CC2)cc1` (centres undefined), the cell count in assay [1] was 379. Further, the inhibition was -7.4% (inactive) in assay [1], 6.2% (inactive) in assay [3], 14.7% (inactive) in assay [7] and 9.9% (inactive) in assay [8]. In addition, the inhibition of aggregation in assay [2] was 19.6% (inactive). Also, the nuclei count in assay [2] was found to be 85.5%; in assay [3] it was 77.7%. The fluorescence slope in assay [4] is -0.584 (inactive). In assay [5], the NADPH fluorescence slope is -3.4e-05 (inactive). Besides, the slope in assay [6] is 0.00384 (inactive).

As for `COC(=O)CSc1nnc(-c2ccncc2)o1`, in assay [1], the cell count stood at 366. The inhibition in assay [1] is -6.8% (inactive); in assay [3] it was -16.8% (inactive); in assay [7] it was 6.97% (inactive); in assay [8] it was 32.3% (inactive). In assay [2], the inhibition of aggregation was -4.1% (inactive). Moreover, the nuclei count amounted to 94.2% in assay [2] and 106% in assay [3]. Also, in assay [4], the fluorescence slope is -0.46 (inactive). The NADPH fluorescence slope in assay [5] is -4.6e-05 (inactive). Moreover, the slope in assay [6] was 0.00309 (inactive).

For `CC(=O)c1ccc(OCC(O)CN2CC(C)OC(C)C2)cc1` (centres undefined), the cell count in assay [1] came out at 310. The inhibition in assay [1] was 8.6% (inactive); in assay [3] it was 0.4% (inactive); in assay [7] it was 9.28% (inactive); in assay [8], 16.8% (inactive). In addition, the inhibition of aggregation in assay [2] was 15% (inactive). Also, the nuclei count in assay [2] is 92.4%; in assay [3], 98.9%. Moreover, in assay [4], the fluorescence slope is -0.613 (inactive). The NADPH fluorescence slope in assay [5] is 9.2e-06 (inactive). The slope in assay [6] is 0.00724 (inactive).

Regarding `Cc1nnc(SCc2cn3ccsc3n2)n(N)c1=O`, in assay [1], the cell count is 858. The inhibition in assay [1] is -10.7% (inactive); in assay [3], -50.6% (inactive); in assay [7], 17.8% (inactive); in assay [8], 31.6% (inactive). For the same molecule, in assay [2], the inhibition of aggregation was -21% (inactive). The nuclei count in assay [2] amounted to 105%; in assay [3] it was 121%. In assay [4], the fluorescence slope is -0.641 (inactive). For the same molecule, the NADPH fluorescence slope in assay [5] is 1.9e-05 (inactive). The slope in assay [6] was 0.00624 (inactive).

`COc1ccccc1NC(=O)N(C1CCCC1)C1CCN(C(C)=O)CC1`: the cell count in assay [1] turned out to be 830. Further, the inhibition was 18.5% (inactive) in assay [1], -61.6% (inactive) in assay [3], 12.4% (inactive) in assay [7] and 34.4% (inactive) in assay [8]. Also, the inhibition of aggregation in assay [2] is -7% (inactive). For the same molecule, the nuclei count in assay [2] came to 98%; in assay [3], 123%. Also, the fluorescence slope in assay [4] was -0.582 (inactive). Further, in assay [5], the NADPH fluorescence slope was -3.7e-05 (inactive). Further, the slope in assay [6] is 0.00578 (inactive).

Turning to `c1cn2cc(CSC3CCCCC3)nc2s1`, the cell count in assay [1] was 641. In addition, the inhibition is 11% (inactive) in assay [1], -53.3% (inactive) in assay [3], -32.1% (inactive) in assay [7] and -53% (inactive) in assay [8]. For the same molecule, the inhibition of aggregation in assay [2] was 12.1% (inactive). Besides, the nuclei count in assay [2] is 107%; in assay [3] it was 140%. For the same molecule, in assay [4], the fluorescence slope is -0.585 (inactive). In addition, the NADPH fluorescence slope in assay [5] was -4.6e-05 (inactive). In addition, the slope in assay [6] is 0.00605 (inactive).

As to `O=c1oc2ccccc2c2nccnc12`, the cell count in assay [1] stood at 410. Also, the inhibition in assay [1] was 2.1% (inactive); in assay [3] it was -5.2% (inactive); in assay [7], 5.7% (inactive); in assay [8] it was 27.5% (inactive). In addition, the inhibition of aggregation in assay [2] is 2.2% (inactive). In addition, the results for the nuclei count in assay [2] and in assay [3] were 104% and 107%, respectively. Further, the fluorescence slope in assay [4] was -0.456 (inactive). Further, the NADPH fluorescence slope in assay [5] is -3.3e-05 (inactive). In addition, the slope in assay [6] is 0.00253 (inactive).

Turning to `COc1ccc(S(=O)(=O)N2CCN(CC(=O)Nc3ccc(F)c(F)c3)CC2)cc1`, the cell count in assay [1] was 322. Also, the inhibition is -7.6% (inactive) in assay [1], -62.9% (inactive) in assay [3], 22.7% (inactive) in assay [7] and 32% (inactive) in assay [8]. Besides, the inhibition of aggregation in assay [2] is 9.7% (inactive). Moreover, the nuclei count is 94.6% in assay [2] and 97.3% in assay [3]. In addition, in assay [4], the fluorescence slope is -0.51 (inactive). Further, the NADPH fluorescence slope in assay [5] is -2.7e-05 (inactive). Also, the slope in assay [6] is 0.00502 (inactive).

`CCn1c(=O)c(C(=O)Nc2cccnc2)c(O)c2ccccc21`: the cell count in assay [1] was found to be 362. In addition, the inhibition in assay [1] was 4.1% (inactive); in assay [3] it was -39.9% (inactive); in assay [7] it was -1.35% (inactive); in assay [8], -9.19% (inactive). In addition, the inhibition of aggregation in assay [2] is 7% (inactive). Besides, the nuclei count in assay [2] came out at 105%; in assay [3] it was 107%. In assay [4], the fluorescence slope is -0.465 (inactive). In assay [5], the NADPH fluorescence slope is -4.5e-05 (inactive). In addition, the slope in assay [6] was 0.00569 (inactive).

With `Clc1ccc(OCc2nc(-c3ccccn3)no2)c(Br)c1`, the cell count in assay [1] was 814. In addition, the inhibition in assay [1] was 1.8% (inactive); in assay [3], -1.9% (inactive); in assay [7], -31.1% (inactive); in assay [8], -134% (inactive). The inhibition of aggregation in assay [2] was 4.2% (inactive). Also, the nuclei count in assay [2] was determined as 95%; in assay [3], 121%. Further, the fluorescence slope in assay [4] is -0.595 (inactive). For the same molecule, the NADPH fluorescence slope in assay [5] is -8.6e-06 (inactive). For the same molecule, the slope in assay [6] was 0.00567 (inactive).

`Cc1nc2ccc(S(=O)(=O)NC(C(=O)Nc3nccs3)C(C)C)cc2s1` (centres undefined): the cell count in assay [1] was 549. The inhibition in assay [1] is -6.2% (inactive); in assay [3], -17.1% (inactive); in assay [7], 13.6% (inactive); in assay [8] it was 30.5% (inactive). The inhibition of aggregation in assay [2] was -4.4% (inactive). Further, the results for the nuclei count in assay [2] and in assay [3] were 95.9% and 120%, respectively. Further, the fluorescence slope in assay [4] is -0.589 (inactive). Besides, in assay [5], the NADPH fluorescence slope is -2.2e-05 (inactive). Also, the slope in assay [6] is 0.00646 (inactive).

For `CCOC(=O)N1CCN(S(=O)(=O)c2ccc(F)c(C(=O)Nc3cc(C)cc(C)c3)c2)CC1`, the cell count in assay [1] came out at 578. Also, the inhibition in assay [1] is -19.7% (inactive); in assay [3], -87% (inactive); in assay [7] it was 1.83% (inactive); in assay [8], 14.3% (inactive). Also, the inhibition of aggregation in assay [2] was 16.1% (inactive). The results for the nuclei count in assay [2] and in assay [3] were 62.7% and 111%, respectively. In addition, the fluorescence slope in assay [4] is -0.393 (inactive). In addition, in assay [5], the NADPH fluorescence slope was -1.2e-05 (inactive). In assay [6], the slope was 0.00302 (inactive).
